Assay results: PubChem BioAssay AID2094 (Broad Institute, 2009)
Hit rate of the full screen: of about 300,000 compounds, about 1,200 (0.4%) were called active. No stated cut-off is given here; in the data, active means activity change below about -75% (passing the limit was not always enough); inconclusive means no clear call, values can overlap the other calls. The full list was thinned out, with actives kept by preference.

Experiment: Vibrio harveyi AI-2 quorum sensing modulators, primary screen, JMH597 strain, luminescence/OD600 ratio (AID 2094);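 further: luminescence divided by OD600 gain over 9 h not by final OD600 alone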
Conditions: Vibrio harveyi JMH597 AI-2 luminescence/OD600 ratio, 9 h; at 7.5 µM; hits give low values; 0 = neutral-control median; strain lacks LuxN and CqsS sensors

| Compound | activity change |
| --- | --- |
| NC(=O)c1ccc(NC(=O)COC(=O)c2ccc([N+](=O)[O-])cc2)cc1 | 17.8% (inactive) |
| Cc1ccc(C(=O)NNC(=O)c2ccncc2)cc1S(=O)(=O)N1CCCCC1 | 18% (inactive) |
| O=C1COc2ccc(S(=O)(=O)NCCc3ccc(Cl)cc3)cc2N1 | -21.2% (inactive) |
| O=C(/C=C\c1cn(-c2ccccc2)nc1-c1cccs1)N1CCOCC1 | 28.5% (inactive) |
| O=C(O)CCc1cccnc1 | 7.07% (inactive) |
| O=C(Nc1cccnc1)c1cccc(S(=O)(=O)N2CCCC2)c1 | 6.26% (inactive) |
| CCCNC(=S)N1CCC(NC(=O)C23CC4CC(CC(C4)C2)C3)CC1 | 28.5% (inactive) |
| O=C(Nc1ccccc1F)c1ccc2c(c1)OCO2 | -3.7% (inactive) |
| O=C(CCC(=O)c1cccs1)Nc1nc2ccccc2s1 | -87.3% (active) |
| O=C(COc1ncnc2ccccc12)NC(=O)NCc1ccccc1 | -86.9% (active) |
| CCOC(=O)N1CCN(S(=O)(=O)c2ccc(Br)cc2)CC1 | 14.3% (inactive) |
| COc1cc(C(=S)NCc2ccccc2)cc(Br)c1O | -79.9% (active) |
| Cc1ccccc1C(=O)Nc1ccc(N2CCCCCC2)cc1 | -80.7% (active) |
| CCCNC(=O)c1ccc(N2CCC3(CC2)CC(c2cccc(Br)c2)=NO3)c(NC(=O)c2ccco2)c1 | 20.3% (inactive) |
| COC(=O)c1ccc(CSc2nncn2C)cc1 | 9.24% (inactive) |
| O=C(O)c1ccc(S(=O)(=O)N2CCC(Cc3ccccc3)CC2)cc1 | 38.4% (inactive) |
| O=C(/C=C/c1ccc2c(c1)OCO2)NCc1ccc(F)cc1 | -82.8% (active) |
| O=C(CC1NCCNC1=O)Nc1cc(Cl)cc(Cl)c1 (stereo not given) | 4.37% (inactive) |
| CCOc1ccc(/C=N\NC(=O)c2c(C)nc3cc(C)ccn23)cc1 | 2.9% (inactive) |
| O=c1c2sccc2nc(SCc2cc(=O)n3ccccc3n2)n1-c1ccc(Br)cc1 | 19.6% (inactive) |
| CCN(C(=O)COc1cccnc1[N+](=O)[O-])C1CCS(=O)(=O)C1 (stereo not given) | 32.7% (inactive) |
| COc1ccc(CCC(=O)c2ccc(OC)cc2)cc1 | -82.8% (active) |
| Cc1csc(=O)n1CC(=O)OCC(=O)N(CC(C)C)c1c(N)n(Cc2ccccc2)c(=O)[nH]c1=O | 6.79% (inactive) |
| C/C(=N\NC(=O)c1ccc(C)cc1)C1C(=O)c2ccccc2C1=O | 17% (inactive) |
| O=c1c2ccccc2c(-c2ccc(Br)cc2)nn1Cc1ccccc1 | 41.9% (inactive) |
